SMILES strings stand for the structures. Inconclusive results are not listed. Active and inactive are the calls of the source. Rule for the calls, unless noted: active = hit-call score of the fitted dose curve at least 0.9, where 1 is the maximum; inactive = score below 0.9.

Experiment [1] is described as follows: ATG_PBREM_CIS: Attagene CIS-FACTORIAL HepG2 Assay for human Phenobarbital-responsive Enhancer Module (PBREM) (AID 2282955). The following applies: HepG2 PBREM cis-reporter, Attagene multiplexed transcription; actives raise or lower the signal. The gist of the method: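 HepG2 cells transiently transfected with multiple cis-regulated reporter transcription units; endogenous factor activity at the PBREM element measured as reporter mRNA 24 h after dosing, via RT-PCR and capillary electrophoresis of fluorescent fragments; bidirectional fitting versus DMSO.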

The target in experiment [2] is Paired box protein Pax-6 (Homo sapiens) (UniProt P26367). Nature of the experiment: ATG_Pax6_CIS: Attagene CIS-FACTORIAL HepG2 Assay for human Paired Box 6 (PAX6) (AID 2282956). To be noted: HepG2 CIS-FACTORIAL PAX6 reporter transcription, RNA readout; actives raise or lower the signal. The method, boiled down: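 Read-out is reporter transcript level, measured by RT-PCR with fluorescent primer extension and capillary electrophoresis after 24 h dosing of transfected HepG2 cells. Activity in either direction fitted relative to DMSO control.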
Sequence of Paired box protein Pax-6 (Homo sapiens) (P26367 whole entry, looked up): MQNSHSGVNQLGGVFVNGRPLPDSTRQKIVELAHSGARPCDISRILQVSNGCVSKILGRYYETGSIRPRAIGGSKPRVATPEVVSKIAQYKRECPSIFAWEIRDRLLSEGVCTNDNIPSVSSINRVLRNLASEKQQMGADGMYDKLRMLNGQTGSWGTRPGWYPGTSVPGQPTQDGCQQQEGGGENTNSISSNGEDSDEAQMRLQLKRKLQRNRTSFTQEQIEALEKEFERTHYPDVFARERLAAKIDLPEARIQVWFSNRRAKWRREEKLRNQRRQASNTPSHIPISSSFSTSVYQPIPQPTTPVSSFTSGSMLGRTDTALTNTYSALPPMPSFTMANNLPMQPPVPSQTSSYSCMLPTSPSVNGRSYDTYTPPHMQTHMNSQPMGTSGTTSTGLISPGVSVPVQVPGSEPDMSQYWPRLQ

Experiment [3] is described as follows: ATG_PXRE_CIS: Attagene CIS-FACTORIAL HepG2 Assay for human Pregnane X Receptor Element (PXRE) (AID 2282957). To be noted: HepG2 Attagene CIS-FACTORIAL PXRE reporter, mRNA; actives raise or lower the signal. The method, boiled down:
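Endogenous transcription factor activity in HepG2 was gauged through induction of reporter mRNA driven by a cis-regulating promoter element, sampled 24 h post-treatment. Activity was fitted in both directions against DMSO negative control.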

Experiment [4] can be described thus: ATG_PPRE_CIS: Attagene CIS-FACTORIAL HepG2 Assay for human Peroxisome Proliferator-activated Response Element (PPRE) (AID 2282958). The following applies: HepG2 PPRE cis-element reporter, Attagene transcription factor profiling; actives raise or lower the signal. The method, boiled down: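 HepG2 cells transiently transfected with multiplexed cis-element reporter units measure endogenous transcription factor activity. After 24 h compound exposure, reporter mRNA is quantified by RT-PCR, 6-FAM labeling, HpaI digestion and capillary electrophoresis; bidirectional fits are made against DMSO baseline.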

Experiment [5] can be described thus: ATG_RORE_CIS: Attagene CIS-FACTORIAL HepG2 Assay for human RAR-related Orphan Receptor Element (RORE) (AID 2282959). The following applies: HepG2 Attagene cis-factorial RORE reporter, mRNA; actives raise or lower the signal. The gist of the method: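 HepG2 cells transiently transfected with multiple cis-element reporter transcription units, exposed to chemical for 24 h. Reporter mRNA quantified by RT-PCR, 6-FAM primer-extension labeling, HpaI digestion and capillary electrophoresis; bidirectional fit versus DMSO baseline.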

Experiment [6] is described as follows: ATG_Sox_CIS: Attagene CIS-FACTORIAL HepG2 Assay for human SRY-box transcription factor (SOX) (AID 2282960). The following applies: HepG2 Attagene cis-factorial SOX reporter, mRNA; actives raise or lower the signal. The method, boiled down:
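HepG2 cells transiently transfected with cis-element-driven multiple reporter transcription units, dosed 24 h; reporter mRNA measured by RT-PCR, FAM labelling, HpaI digestion and capillary electrophoresis. Bidirectional fit versus DMSO baseline.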

Experiment [7] is described as follows: ATG_SREBP_CIS: Attagene CIS-FACTORIAL HepG2 Assay for human Sterol Regulatory Element Binding (SREBP) (AID 2282962). To be noted: HepG2 Attagene cis-factorial SREBP reporter, mRNA; actives raise or lower the signal. The gist of the method:
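Endogenous SREBP activity read as cis-element-driven reporter transcript in transiently transfected HepG2, 24 h post-dosing; quantified via RT-PCR plus capillary electrophoresis of fluorescent fragments. Gain or loss of signal fitted relative to DMSO baseline.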

In experiment [8] the target is Signal transducer and activator of transcription 3 (Homo sapiens) (UniProt P40763). The experiment in a line: ATG_STAT3_CIS: Attagene CIS-FACTORIAL HepG2 Assay for human Signal Transducer and Activator of Transcription 3 (STAT3) (AID 2282963). To be noted: HepG2, Attagene cis-factorial STAT3 reporter transcription; actives raise or lower the signal. The gist of the method:
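Readout is reporter transcript quantified by RT-PCR and capillary electrophoresis, with 6-FAM primer extension and HpaI digestion. Total RNA is taken 24 h after dosing transiently transfected HepG2 carrying cis-regulated reporter units. Bidirectional fit against DMSO.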

Experiment [9] is described as follows: ATG_TA_CIS: Attagene CIS-FACTORIAL HepG2 Assay for human TA Basal Promoter (AID 2282964). The following applies: HepG2 Attagene CIS-factorial TA basal promoter reporter; actives raise or lower the signal. The method, boiled down:
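Read-out: fluorescent reporter-transcript fragments resolved by capillary electrophoresis after RT-PCR and HpaI digestion. Source: HepG2 cells carrying transiently transfected multi-reporter cis constructs, treated 24 h. Endpoint fitted bidirectionally relative to DMSO.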

Experiment [10] in a line: ATG_TCF_b_cat_CIS: Attagene CIS-FACTORIAL HepG2 Assay for human T-Cell-Factor with beta-catenin (TCF/b-cat) (AID 2282965). The following applies: HepG2 TCF/beta-catenin cis-reporter transcription, actives raise or lower the signal. The gist of the method:
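Measured: reporter mRNA in HepG2 transiently transfected with cis-promoter reporter units, 24 h after chemical addition. Fitting was bidirectional, DMSO as negative control.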

Experiment [11] is described as follows: ATG_TAL_CIS: Attagene CIS-FACTORIAL HepG2 Assay for human TAL Basal Promoter (AID 2282966).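 Note: background control endpoint measuring basal TAL promoter reporter mRNA not a specific factor.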 To be noted: HepG2 Attagene cis-factorial TAL promoter reporter; actives raise or lower the signal. The method, boiled down:
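Endogenous transcription-factor activity is sensed in HepG2 cells through transfected cis-promoter reporter constructs. After 24 h dosing, reporter transcripts are quantified by RT-PCR and capillary electrophoresis. Gain or loss of signal is fitted relative to DMSO.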

Experiment [12] can be described thus: ATG_TGFb_CIS: Attagene CIS-FACTORIAL HepG2 Assay for human Transforming Growth Factor (TGF) (AID 2282967). To be noted: HepG2 Attagene CIS TGFb reporter, mRNA transcription; actives raise or lower the signal. The method, boiled down: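 Transient MRTU transfection of HepG2 (FuGene 6). Dose 24 h. TriZol RNA, oligo(dT) RT, PCR, 6-FAM primer extension, HpaI cut, CE. Bidirectional fit, DMSO = baseline.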

Experiment [13] in a line: ATG_VDRE_CIS: Attagene CIS-FACTORIAL HepG2 Assay for human Vitamin D Receptor Element (VDRE) (AID 2282968). To be noted: HepG2 VDRE cis-reporter transcription, actives raise or lower the signal. The method, boiled down: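 Readout is VDRE-driven reporter mRNA reflecting endogenous factor activity in human HepG2 cells, sampled 24 h post-dose. Quantification used labelled RT-PCR products separated by capillary electrophoresis; bidirectional analysis relative to DMSO.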

For experiment [14], the target named is Nuclear receptor subfamily 1 group I member 3 (Homo sapiens) (UniProt Q14994). The experiment in a line: ATG_CAR_TRANS: Attagene TRANS-FACTORIAL HepG2 Assay for human Constitutive Androstane Receptor (CAR) (AID 2282969; active = hit-call score of the fitted dose curve at least 0.9, where 1 is the maximum;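 note: activators raise reporter mRNA above DMSO so AC50 marks induction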). The following applies: HepG2 Attagene TRANS-FACTORIAL CAR reporter. The gist of the method:
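Signal is reporter mRNA induction relative to DMSO, measured 24 h after dosing by RT-PCR with fluorescent primer extension and capillary electrophoresis. Human HepG2 liver cells carried transiently transfected chimeric NR-Gal4/GAL4-UAS reporter constructs.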

The target of experiment [15] is Estrogen receptor (Homo sapiens) (UniProt P03372). Nature of the experiment: ATG_ERa_TRANS: Attagene TRANS-FACTORIAL HepG2 Assay for human Estrogen Receptor alpha (ERa) (AID 2282970; active = hit-call score of the fitted dose curve at least 0.9, where 1 is the maximum). The following applies: HepG2 Attagene TRANS ERa GAL4 reporter, mRNA. The method, boiled down:
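Transfected HepG2 cells carrying GAL4-UAS-driven reporter units were dosed for 24 hours. Total RNA was reverse-transcribed, reporter sequences PCR-amplified, FAM-labelled, HpaI-digested and resolved by capillary electrophoresis. Increases over DMSO control defined activity.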

Experiment [16] has as its target Steroid hormone receptor ERR1 (Homo sapiens) (UniProt P11474). Nature of the experiment: ATG_ERRa_TRANS: Attagene TRANS-FACTORIAL HepG2 Assay for human Estrogen-Related Receptor alpha (ERRa) (AID 2282971; active = hit-call score of the fitted dose curve at least 0.9, where 1 is the maximum). To be noted: HepG2 Attagene TRANS reporter, ERRa transactivation. The gist of the method: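 HepG2 cells were transiently transfected with multiple GAL4-UAS reporter units, then dosed with compound for 24 h. Total RNA was reverse-transcribed, reporter cDNA PCR-amplified and fluorescently labelled, and fragments resolved by capillary electrophoresis; induction was compared with DMSO.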

Experiment [17] addresses X-box-binding protein 1 (Homo sapiens) (UniProt P17861). The experiment in a line: ATG_Xbp1_CIS: Attagene CIS-FACTORIAL HepG2 Assay for human X-box Binding Protein 1 (XBP1) (AID 2282972). The following applies: HepG2 XBP1 cis-element reporter, Attagene multiplex; actives raise or lower the signal. The method, boiled down:
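Reporter transcripts were quantified by RT-PCR with fluorescent primer extension and capillary electrophoresis after 24 h chemical exposure. Cells: transiently transfected HepG2 carrying cis-regulated reporter constructs; data fitted bidirectionally relative to DMSO.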

The target of experiment [18] is Transcription factor Sp1 (Homo sapiens) (UniProt P08047). Nature of the experiment: ATG_Sp1_CIS: Attagene CIS-FACTORIAL HepG2 Assay for human Specificity Protein 1 (Sp1) (AID 2282961). To be noted: HepG2 Sp1 cis-reporter transcription, actives raise or lower the signal. The method, boiled down:
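HepG2 cells transiently transfected with multiple reporter transcription units driven by cis-regulatory elements; Sp1-responsive reporter mRNA measured 24 h after dosing by RT-PCR and capillary electrophoresis fluorescence, fitted bidirectionally against DMSO baseline.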

The nature of experiment [19]: ATG_M_19_TRANS: Attagene TRANS-FACTORIAL HepG2 Assay for M19 Transcription Factor (Internal Marker) (AID 2282974; active = hit-call score of the fitted dose curve at least 0.9, where 1 is the maximum). To be noted: HepG2 Attagene TRANS-FACTORIAL M19 internal marker reporter. The gist of the method: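 HepG2 cells transiently transfected with multiple GAL4-UAS reporter transcription units were exposed to chemicals for 24 h. Reporter mRNA was read by RT-PCR, 6-FAM primer extension, HpaI digestion and capillary electrophoresis; gain of signal fitted relative to DMSO.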

Experiment [20] in a line: ATG_GAL4_TRANS: Attagene TRANS-FACTORIAL HepG2 Assay for GAL4 (Internal Marker) (AID 2282976; active = hit-call score of the fitted dose curve at least 0.9, where 1 is the maximum). The following applies: HepG2 Attagene TRANS GAL4 internal marker reporter. The gist of the method:
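Fluorescence from capillary electrophoresis of labelled RT-PCR products quantifies reporter mRNA induction after 24 h dosing of HepG2 cells carrying transfected GAL4-UAS reporter transcription units. Vehicle DMSO serves as baseline.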

Sequence of Nuclear receptor subfamily 1 group I member 3 (Homo sapiens) (Q14994 whole entry, looked up, the tested form may be a part): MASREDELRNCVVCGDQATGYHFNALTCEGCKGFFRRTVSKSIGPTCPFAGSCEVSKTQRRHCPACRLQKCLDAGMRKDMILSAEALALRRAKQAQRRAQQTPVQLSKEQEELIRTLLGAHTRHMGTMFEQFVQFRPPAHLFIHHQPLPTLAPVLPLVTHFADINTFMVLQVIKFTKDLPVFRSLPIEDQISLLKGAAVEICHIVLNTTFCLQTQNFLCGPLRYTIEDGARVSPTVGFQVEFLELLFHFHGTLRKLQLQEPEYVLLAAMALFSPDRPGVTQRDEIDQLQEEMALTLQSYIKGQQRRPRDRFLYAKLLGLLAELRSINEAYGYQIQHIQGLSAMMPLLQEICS
Sequence of X-box-binding protein 1 (Homo sapiens) (P17861 whole entry, looked up): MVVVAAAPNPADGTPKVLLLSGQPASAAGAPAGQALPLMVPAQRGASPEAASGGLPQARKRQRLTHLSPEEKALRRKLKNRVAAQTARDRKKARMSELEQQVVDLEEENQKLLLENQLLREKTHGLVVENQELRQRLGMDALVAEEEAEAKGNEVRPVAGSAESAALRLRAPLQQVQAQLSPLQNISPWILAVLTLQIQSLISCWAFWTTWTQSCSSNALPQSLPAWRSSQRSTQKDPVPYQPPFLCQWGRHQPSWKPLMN
Sequence of Transcription factor Sp1 (Homo sapiens) (P08047 whole entry, looked up): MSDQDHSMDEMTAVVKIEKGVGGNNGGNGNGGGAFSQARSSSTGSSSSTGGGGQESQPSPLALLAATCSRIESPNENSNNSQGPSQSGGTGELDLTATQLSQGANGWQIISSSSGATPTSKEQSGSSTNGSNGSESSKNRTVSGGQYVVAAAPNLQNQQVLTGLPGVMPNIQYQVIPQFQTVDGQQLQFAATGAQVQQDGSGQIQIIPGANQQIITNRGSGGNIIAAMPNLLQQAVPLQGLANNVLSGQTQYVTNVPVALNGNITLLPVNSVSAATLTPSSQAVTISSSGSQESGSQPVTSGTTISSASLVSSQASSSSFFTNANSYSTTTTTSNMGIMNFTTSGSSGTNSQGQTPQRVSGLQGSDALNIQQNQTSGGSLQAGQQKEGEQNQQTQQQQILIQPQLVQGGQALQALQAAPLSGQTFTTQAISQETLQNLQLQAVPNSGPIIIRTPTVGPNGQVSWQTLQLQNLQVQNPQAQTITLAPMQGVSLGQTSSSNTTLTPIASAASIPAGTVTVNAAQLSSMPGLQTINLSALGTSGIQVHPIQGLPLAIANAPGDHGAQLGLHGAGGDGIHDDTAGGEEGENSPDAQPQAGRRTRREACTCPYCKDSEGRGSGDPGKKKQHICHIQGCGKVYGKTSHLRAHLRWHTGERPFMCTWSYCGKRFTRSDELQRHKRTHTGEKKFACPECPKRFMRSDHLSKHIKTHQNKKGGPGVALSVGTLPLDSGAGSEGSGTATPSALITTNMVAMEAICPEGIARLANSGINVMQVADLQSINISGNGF
Sequence of Signal transducer and activator of transcription 3 (Homo sapiens) (P40763 whole entry, looked up): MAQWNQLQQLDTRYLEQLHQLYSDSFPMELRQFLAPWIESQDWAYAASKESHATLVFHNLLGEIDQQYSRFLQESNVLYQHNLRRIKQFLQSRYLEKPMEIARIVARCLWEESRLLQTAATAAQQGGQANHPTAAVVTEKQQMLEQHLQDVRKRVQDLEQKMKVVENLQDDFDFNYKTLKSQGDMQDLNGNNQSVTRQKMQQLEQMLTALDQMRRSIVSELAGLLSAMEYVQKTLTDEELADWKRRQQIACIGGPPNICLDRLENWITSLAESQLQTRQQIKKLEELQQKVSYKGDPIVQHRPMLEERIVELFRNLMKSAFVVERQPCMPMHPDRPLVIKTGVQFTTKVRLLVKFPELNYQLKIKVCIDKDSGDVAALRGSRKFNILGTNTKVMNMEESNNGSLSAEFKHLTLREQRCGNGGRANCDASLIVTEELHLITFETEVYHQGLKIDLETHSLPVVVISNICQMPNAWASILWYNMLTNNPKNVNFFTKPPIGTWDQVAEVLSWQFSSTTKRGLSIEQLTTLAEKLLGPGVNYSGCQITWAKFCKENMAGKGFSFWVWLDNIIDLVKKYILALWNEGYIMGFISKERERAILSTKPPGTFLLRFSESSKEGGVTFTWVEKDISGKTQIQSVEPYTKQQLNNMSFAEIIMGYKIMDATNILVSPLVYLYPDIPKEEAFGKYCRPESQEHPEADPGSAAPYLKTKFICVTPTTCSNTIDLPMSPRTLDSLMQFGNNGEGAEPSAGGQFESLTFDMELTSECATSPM
Sequence of Estrogen receptor (Homo sapiens) (P03372 whole entry, looked up, the tested form may be a part): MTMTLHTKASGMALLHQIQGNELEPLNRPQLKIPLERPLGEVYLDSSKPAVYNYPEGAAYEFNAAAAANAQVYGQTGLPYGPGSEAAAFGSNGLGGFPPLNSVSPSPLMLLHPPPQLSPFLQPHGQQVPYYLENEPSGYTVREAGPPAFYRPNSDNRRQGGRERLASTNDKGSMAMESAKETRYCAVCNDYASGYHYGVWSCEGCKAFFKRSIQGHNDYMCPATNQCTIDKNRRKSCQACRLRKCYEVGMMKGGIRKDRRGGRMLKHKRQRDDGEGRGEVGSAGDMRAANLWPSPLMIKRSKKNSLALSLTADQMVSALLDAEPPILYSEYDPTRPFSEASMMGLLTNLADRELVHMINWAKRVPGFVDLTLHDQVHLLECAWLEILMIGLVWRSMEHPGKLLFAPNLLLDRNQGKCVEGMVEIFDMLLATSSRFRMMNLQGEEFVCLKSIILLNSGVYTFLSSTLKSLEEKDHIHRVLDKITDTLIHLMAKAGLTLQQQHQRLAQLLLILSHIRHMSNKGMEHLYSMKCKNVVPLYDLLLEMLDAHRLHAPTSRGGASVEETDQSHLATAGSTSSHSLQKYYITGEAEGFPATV
Sequence of Steroid hormone receptor ERR1 (Homo sapiens) (P11474 whole entry, looked up, the tested form may be a part): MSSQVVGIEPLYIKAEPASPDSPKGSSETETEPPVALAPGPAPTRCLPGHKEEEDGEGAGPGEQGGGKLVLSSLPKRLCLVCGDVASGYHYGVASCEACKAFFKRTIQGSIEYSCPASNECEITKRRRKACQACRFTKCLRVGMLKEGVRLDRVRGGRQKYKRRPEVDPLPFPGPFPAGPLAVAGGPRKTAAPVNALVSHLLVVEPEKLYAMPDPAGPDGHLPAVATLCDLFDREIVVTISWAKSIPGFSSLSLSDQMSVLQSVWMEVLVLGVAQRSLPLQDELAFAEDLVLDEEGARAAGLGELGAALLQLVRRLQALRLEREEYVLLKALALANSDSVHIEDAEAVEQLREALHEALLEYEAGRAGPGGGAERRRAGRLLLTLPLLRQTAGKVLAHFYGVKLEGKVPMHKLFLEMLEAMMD

The term AC50 denotes the concentration at which the activity in the assay is half-maximal. With `CCCCC(CC)COC(=O)/C=C/c1ccc(OC)cc1` (stereo not drawn), the result in [1], in [2], in experiment [4], in [5], in [6] and in [7] was inactive. Besides, the result in experiment [8], in experiment [9], in experiment [10], in [11], in experiment [12] and in experiment [13] was inactive. The call in experiment [14], in [15], in experiment [16] and in experiment [17] was inactive. In addition, in experiment [3], the AC50 was 39.4 µM (active).
On to `Nc1ccc(C(=O)O)cc1`, for which the result in experiment [1], in experiment [2], in experiment [3], in [4], in [5] and in [6] was inactive. Further, the result in experiment [18], in experiment [7], in experiment [9], in experiment [10], in experiment [11] and in experiment [12] was inactive. Further, the outcome in [15], in experiment [17], in experiment [19] and in [20] was inactive.
With `COc1ccc(-c2coc3cc(O)cc(O)c3c2=O)cc1`, the outcome in [1], in [2], in [6], in [18], in experiment [7] and in experiment [8] was inactive. The call in experiment [9], in [10], in experiment [11], in [12], in experiment [19] and in experiment [20] was inactive. Besides, the AC50 in experiment [3] was 24.9 µM (active); in [4] it was 100 µM (active); in experiment [13] it was 27 µM (active); in [15], 432 nM (active).
For the compound `CC=C(C)C(C)=O`, the outcome in [1], in [2], in experiment [4], in experiment [6], in experiment [18] and in experiment [7] was inactive. Moreover, the outcome in experiment [8], in experiment [10], in experiment [11], in experiment [12], in experiment [14] and in experiment [17] was inactive. For the same compound, the result in experiment [20] was inactive. Besides, the concentration at half-maximal activity (AC50) in [3] is 8.49 µM (active).
In the case of `CC(C)(CO)C(O)C(=O)NCCCO` (stereo not drawn), the result in experiment [1], in experiment [2], in experiment [3], in experiment [4], in experiment [5] and in [6] was inactive. Moreover, the compound was called inactive in [7], in [8], in [9], in experiment [10], in experiment [11] and in experiment [12]. In addition, the outcome in [13] and in [17] was inactive.
With `O=C(O)CCCC(=O)O`, the outcome in experiment [1], in experiment [2], in experiment [3], in experiment [4], in experiment [6] and in experiment [18] was inactive. The compound was classed as inactive in experiment [7], in [8], in experiment [9], in experiment [10], in experiment [11] and in [12]. Further, the call in experiment [15] and in experiment [17] was inactive.
On to `CCOC(=O)[C@H](O)[C@@H](O)C(=O)OCC`, for which the result in experiment [1], in experiment [2], in experiment [4], in experiment [6], in experiment [18] and in experiment [7] was inactive. In addition, the call in experiment [8], in experiment [9], in experiment [10], in [11], in experiment [12] and in experiment [13] was inactive. Moreover, the outcome in [14], in experiment [15], in [17] and in [20] was inactive. For the same compound, in [3], the AC50 is 52.4 µM (active).

Source of the values: PubChem BioAssay (EPA / NIEHS).
